Values without a mark were called inactive.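 How the source made its calls: active = growth AUC significantly below the DMSO wells by Dunnett test; inactive = the rest.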

In this assay the test system is Carnobacterium 1 (Carnobacterium gallinarum). Nature of the assay: relative growth (AUC of 72 h growth curve relative to DMSO control, dAUC) (ratio); higher = more growth (less inhibition), active = hit call of the paper. Conditions: 20 µM. The method, then:
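Environmental bacterial isolates (Iceland stream sediment and Silwood Park soil) and whole stream-sediment communities were grown in LB from a 1:100 dilution with each pesticide at 20 µM (1% DMSO). A600 was read hourly for 72 h and the area under a spline-fitted growth curve (AUC) was computed. dAUC is the mean AUC of 3 biological replicates divided by the mean AUC of the DMSO controls. Significance was tested by Dunnett's test against the DMSO control.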
On to `N#CC(CCc1ccc(Cl)cc1)(Cn1cncn1)c1ccccc1` (stereo not given), for which the relative growth was 0.805. For the compound `O=C(Nc1ccc(F)cc1F)c1cccnc1Oc1cccc(C(F)(F)F)c1`, the relative growth was 1.1. With `COC(=O)c1ccccc1S(=O)(=O)NC(=O)Nc1nc(C)nc(OC)n1` the figure was 1.2; with `Cc1nnc(-c2ccccc2)c(=O)n1N`, 0.953; with `CC1(C(=O)Nc2ccc(O)c(Cl)c2Cl)CCCCC1`, 0.935. With `Nc1c(Cl)c(F)nc(OCC(=O)O)c1Cl`, the relative growth is 1.23. As to `CC1COC(Cn2cncn2)(c2ccc(Oc3ccc(Cl)cc3)cc2Cl)O1` (stereo not given), the relative growth is 1.19. In the case of `O=[N+]([O-])c1cc(C(F)(F)F)c(Cl)c([N+](=O)[O-])c1Nc1ncc(C(F)(F)F)cc1Cl`, the relative growth was 0.00939 (active). Turning to `Fc1ccc([C@]2(Cn3cncn3)O[C@H]2c2ccccc2Cl)cc1` (racemic), the relative growth is 0.995. To `CCOCN(C(=O)CCl)c1c(C)cccc1CC` belongs 1. `COCc1cnc(C2=NC(C)(C(C)C)C(=O)N2)c(C(=O)O)c1` (stereo not given): the relative growth was 0.837. Turning to `CON(C)C(=O)Nc1ccc(Cl)c(Cl)c1`, the relative growth was 1.02. As for `N#Cc1c(Cl)c(Cl)c(Cl)c(C#N)c1Cl`, the relative growth was 1.11.

On to `COc1ccc(C(=CC(=O)N2CCOCC2)c2ccc(Cl)cc2)cc1OC` (mixture of isomers), for which the relative growth was 1.56. To `CC(Oc1ccc(Oc2ncc(C(F)(F)F)cc2Cl)cc1)C(=O)O` (stereo not given) belongs 1.23; to `CCCSP(=O)(OCC)Oc1ccc(Br)cc1Cl` (stereo not given), 0.842. `CS(=O)(=O)NC(=O)c1cc(Oc2ccc(C(F)(F)F)cc2Cl)ccc1[N+](=O)[O-]`: the relative growth is 0.908. Turning to `COC(=O)N(OC)c1ccccc1COc1ccn(-c2ccc(Cl)cc2)n1`, the relative growth was 1.36. With `CCCCCCCCCCCCNC(=N)N` the figure was 0.0114 (active).

With `COc1ccc(-c2ccccc2)cc1NNC(=O)OC(C)C`, the relative growth was 0.828.

As for `Cc1cccc2sc3nncn3c12`, the relative growth is 0.911. As for `CC(C)(C)C(O)(CCc1ccc(Cl)cc1)Cn1cncn1` (stereo not given), the relative growth was 0.864. As to `COc1cc(C)c(C(=O)c2c(OC)ccc(Br)c2C)c(OC)c1OC`, the relative growth was 1.4. For the compound `COP(N)(=O)SC` (stereo not given), the relative growth is 0.69. With `CNC(=O)CSP(=S)(OC)OC`, the relative growth is 0.894. With `O=C(NCCc1ncc(C(F)(F)F)cc1Cl)c1ccccc1C(F)(F)F` the figure was 0.905. With `C[C@@H]1[C@@H](c2ccc(Cl)cc2)SC(=O)N1C(=O)NC1CCCCC1`, the relative growth is 0.881. For the compound `CC(COc1ccc(Oc2ccccc2)cc1)Oc1ccccn1` (stereo not given), the relative growth is 1.38. Regarding `CS(=O)(=O)c1ccc(C(=O)C2C(=O)CCCC2=O)c([N+](=O)[O-])c1`, the relative growth was 1.44.

Turning to `Clc1ccc(C(c2ccc(Cl)cc2)C(Cl)(Cl)Cl)cc1`, the relative growth was 1.1. As for `Fc1ccc(Oc2ccnc3cc(Cl)cc(Cl)c23)cc1`, the relative growth was 1.13.

As for `Cc1cc(C(C#N)c2ccc(Cl)cc2)c(Cl)cc1NC(=O)c1cc(I)cc(I)c1O` (stereo not given), the relative growth was 0.0215 (active). To `O=C(O)COc1ccc(Cl)cc1Cl` belongs 1.06; to `CC1(C)CON(Cc2ccccc2Cl)C1=O`, 0.914; to `CSc1nc(NC(C)C)nc(NC(C)C)n1`, 0.71.

For `Nc1c([N+](=O)[O-])ccc(Oc2ccccc2)c1Cl`, the relative growth was 0.792. With `CN/C(=N/CC1CCOC1)N[N+](=O)[O-]` (stereo not given) the figure was 1.46; with `N#Cc1cc(Br)c(O)c(Br)c1`, 1.05. `CCOCn1c(-c2ccc(Cl)cc2)c(C#N)c(Br)c1C(F)(F)F`: the relative growth was 1.16. `COC(=O)NC(=S)Nc1ccccc1NC(=S)NC(=O)OC`: the relative growth is 0.745.

These data come from the supplement of paper PMC12067926.
